Data taken from PubChem BioAssay (Tox21).
Values joined by “and” are separate entries in the source; they are usually repeats but may differ in a detail not shown here. Equal entries are not always repeated. Inconclusive results are not listed. Where a structure was tested more than once in an assay, its records may differ in their call. Active and inactive are the calls of the source. Unless noted, calls follow the shape of the dose curve; as a rule, active = well fitted curve in the direction sought with a large enough effect in the repeat runs; inconclusive = weak or mixed curves; inactive = no such curve, though single readings can be large; an effect the other way counts as inactive or inconclusive.

Experiments:
[1] = target: Thyrotropin-releasing hormone receptor (Homo sapiens) (UniProt P34981); assay: qHTS assay to identify small molecule agonists of the thyrotropin-releasing hormone receptor (TRHR) signaling pathway (AID 1346891; calls by dose curve;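 also: HEK293 cells expressing TRHR with calcium dye readout; series mostly up to about 58 µM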)
Outline: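 In 1536-format, 1500 TRHR-Hek293 cells per well grew 18 h, took up calcium dye for 2 h at 37 °C, received compound, and were read kinetically; 15-point titrations, triplicates.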

[2] = Human pregnane X receptor (PXR) small molecule agonists, qHTS cell viability counter screen (AID 1346977); also: nearly all actives have a fitted effect of over 50% in size
Outline: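 Readout is CellTiter-Fluor fluorescence from PXR-Luc HepG2 cells. Plated cells rested 5hr, then were treated with compounds for 24hr at 37C and 5% CO2, with reagent present during the last hour.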

[3] = Caspase-3/7 induction in HepG2 cells by small molecules, qHTS assay (AID 1346978); also: nearly all actives have a fitted effect of over 15% in size
Outline: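 Wild-type HepG2 cells (2,000/well) were settled 5 h at 37 C, 5% CO2, then exposed to compounds in DMSO for 17 h. Caspase-3/7 activity was read by luminescence 30 min after adding Caspase-Glo 3/7 reagent at room temperature.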

[4] = Caspase-3/7 induction in CHO-K1 cells by small molecules, qHTS cell viability counter screen (AID 1346979); also: nearly all actives have a fitted effect of over 35% in size
Outline: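 To flag cytotoxic compounds, treated CHO-K1 wild-type cells were given CellTiter-Fluor at 16hr and read fluorescently after 1hr at 37C; the caspase-3/7 luminescence was measured in these same wells.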

[5] = Caspase-3/7 induction in CHO-K1 cells by small molecules, qHTS assay (AID 1346980); also: nearly all actives have a fitted effect of over 15% in size
Outline: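 Wild-type cells were seeded at 1,500 per well and settled 5 hr at 37 C, 5% CO2, then exposed to DMSO-dissolved compounds for 17 hr. Caspase-Glo 3/7 reagent was added, and luminescence was read after 30min at room temperature.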

[6] = Caspase-3/7 induction in HepG2 cells by small molecules, qHTS cell viability counter screen (AID 1346981); also: series mostly up to about 92 µM; nearly all actives have a fitted effect of over 30% in size
Outline: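 In this quantitative HTS counter screen, compounds delivered in DMSO were left on unmodified HepG2 cells for 16 hr at 37 C. Viability was then determined fluorometrically with CellTiter-Fluor, in parallel with caspase-3/7 induction in the same wells.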

[7] = target: Cytochrome P450 2D6 (Homo sapiens) (UniProt P10635); assay: Cytochrome P450 Family 2 Subfamily D Member 6 (CYP2D6) small molecule antagonists: luciferase reporter qHTS assay (AID 1671196); also: nearly all actives have a fitted effect of over 50% in size; also: potency is read from the fitted curve at half-maximal effect
Outline: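 Test chemicals meet CYP2D6 plus proluciferin substrate (10 min, RT); NADPH regenerating solution then drives turnover for 1 h. Detection reagent halts the reaction; luminescence measured after 20 min.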

[8] = target: Cytochrome P450 2C19 (Homo sapiens) (UniProt P33261); assay: Cytochrome P450 Family 2 Subfamily C Member 19 (CYP2C19) small molecule antagonists: luciferase reporter qHTS assay (AID 1671197); also: nearly all actives have a fitted effect of over 65% in size; also: potency is read from the fitted curve at half-maximal effect
Outline: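 P450-Glo CYP2C19 screening system; proluciferin substrate; DMSO compound stocks; 10 min RT preincubation; NADPH regeneration, 1 h at 37C; luciferin detection reagent, 20 min RT; luminescence as RLU.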

[9] = target: Cytochrome P450 2C9 (Homo sapiens) (UniProt P11712); assay: Cytochrome P450 Family 2 Subfamily C Member 9 (CYP2C9) small molecule antagonists: luciferase reporter qHTS assay (AID 1671198); also: nearly all actives have a fitted effect of over 50% in size; also: potency is read from the fitted curve at half-maximal effect
Outline: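 CYP2C9 activity was measured with a P450-Glo proluciferin substrate. Enzyme–substrate mix was held with compound for 10 min at room temperature, then NADPH regeneration solution was added for 1 h at 37C. Luciferin product was read as luminescence.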

[10] = target: Cytochrome P450 1A2 (Homo sapiens) (UniProt P05177); assay: Cytochrome P450 Family 1 Subfamily A Member 2 (CYP1A2) small molecule antagonists: luciferase reporter qHTS assay (AID 1671199); also: nearly all actives have a fitted effect of over 50% in size; also: potency is read from the fitted curve at half-maximal effect
Outline: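 Steps: enzyme-substrate mix dispensed; test compounds and furafylline control pinned in; 10 min room temperature; NADPH regeneration solution added, 1 h; reaction stopped with luciferin detection reagent; luminescence read after 20 min.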

[11] = target: Voltage-gated inwardly rectifying potassium channel KCNH2 (Homo sapiens) (UniProt Q12809); assay: Human Ether-a-go-go-Related Gene (hERG) channel small molecule antagonists: fluorescence cell-based qHTS assay (AID 1671200); also: nearly all actives have a fitted effect of over 50% in size; also: potency is read from the fitted curve at half-maximal effect
Outline: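 Measured: Tl+ flux via fluorescence (480/540 nm) in hERG-expressing U2OS cells after 1 h dye loading at room temperature.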

[12] = target: Cytochrome P450 3A4 (Homo sapiens) (UniProt P08684); assay: Cytochrome P450 Family 3 Subfamily A Member 4 (CYP3A4) small molecule antagonists: luciferase reporter qHTS assay (AID 1671201); also: nearly all actives have a fitted effect of over 50% in size; also: potency is read from the fitted curve at half-maximal effect
Outline: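 Setup: enzyme-substrate mix, compound pin transfer, 10 min RT. Reaction: NADPH regeneration solution, 1 h RT. Readout: detection reagent stops turnover, luminescence measured after 20 min, expressed in relative luminescence units.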

[13] = target: Nuclear receptor subfamily 1 group I member 2 (Homo sapiens) (UniProt O75469); assay: Human pregnane X receptor (PXR) small molecule agonists, qHTS assay (AID 1346982); also: nearly all actives have a fitted effect of over 35% in size; also: potency is read from the fitted curve at half-maximal effect
Outline: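 Reporter HepG2 cells expressing PXR-Luc are cultured in charcoal-stripped FBS (5%), treated with compounds for 24 hr at 37 C, and assayed by ONE-Glo luminescence after 30 min at room temperature.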

[14] = target: Nuclear receptor subfamily 1 group I member 2 (Rattus norvegicus) (UniProt Q9R1A7); assay: Rat pregnane X receptor (rPXR) activation by small molecules, qHTS assay (AID 1346983); conditions: rPXR luciferase reporter cells, One-Glo luminescence, 24 h; max activation: stronger effect = higher value; also: nearly all actives have a fitted effect of over 20% in size
Outline: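 Cell-based rPXR luciferase reporter assay, 2,000 cells per well, rested 5hr at 37 C before compound addition in DMSO, then 24 hr at 37 C. One-Glo reagent was added and luminescence read after 30 min at room temperature.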

[15] = target: Nuclear receptor subfamily 1 group I member 2 (Homo sapiens) (UniProt O75469); assay: CYP3A4 induction through human pregnane X receptor (PXR) by small molecules, qHTS assay (AID 1346984); also: nearly all actives have a fitted effect of over 40% in size
Outline: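 Induction measured in HepG2-based DPX-2 cells co-expressing human PXR and a CYP3A4 promoter-driven luciferase. After a 24-hour compound exposure, cells received CYP3A4 luciferin substrate at 3uM final for 3 hours, and light output was then recorded.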

[16] = target: Nuclear receptor subfamily 1 group I member 2 (Homo sapiens) (UniProt O75469); assay: Human pregnane X receptor (PXR) activation by small molecules, qHTS assay (AID 1346985); also: nearly all actives have a fitted effect of over 40% in size
Outline: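 DPX-2 cells (HepG2 co-transfected with a PXR response element and a CYP3A4-promoter luciferase construct) were seeded at 2,000 per well, rested 5 hr at 37C, then exposed to DMSO-dissolved compounds for 24 hr. Activation was read as luciferase luminescence.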
% is scaled to controls: 0 for no effect and ±100 for the full control effect.

Sequence of Cytochrome P450 2C19 (Homo sapiens) (P33261 whole entry, looked up): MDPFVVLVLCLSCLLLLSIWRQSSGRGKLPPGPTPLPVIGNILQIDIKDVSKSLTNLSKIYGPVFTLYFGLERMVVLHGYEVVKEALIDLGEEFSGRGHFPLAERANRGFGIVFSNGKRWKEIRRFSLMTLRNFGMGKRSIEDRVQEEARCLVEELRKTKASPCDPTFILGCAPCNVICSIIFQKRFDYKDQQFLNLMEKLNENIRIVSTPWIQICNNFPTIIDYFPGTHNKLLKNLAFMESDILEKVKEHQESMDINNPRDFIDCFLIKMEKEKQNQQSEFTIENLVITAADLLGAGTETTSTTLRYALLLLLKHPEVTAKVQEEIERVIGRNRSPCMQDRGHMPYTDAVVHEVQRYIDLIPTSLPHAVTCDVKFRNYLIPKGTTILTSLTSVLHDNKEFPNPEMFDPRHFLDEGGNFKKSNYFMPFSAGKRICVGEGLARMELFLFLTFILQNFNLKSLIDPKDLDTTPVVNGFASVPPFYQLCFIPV
Sequence of Cytochrome P450 2C9 (Homo sapiens) (P11712 whole entry, looked up): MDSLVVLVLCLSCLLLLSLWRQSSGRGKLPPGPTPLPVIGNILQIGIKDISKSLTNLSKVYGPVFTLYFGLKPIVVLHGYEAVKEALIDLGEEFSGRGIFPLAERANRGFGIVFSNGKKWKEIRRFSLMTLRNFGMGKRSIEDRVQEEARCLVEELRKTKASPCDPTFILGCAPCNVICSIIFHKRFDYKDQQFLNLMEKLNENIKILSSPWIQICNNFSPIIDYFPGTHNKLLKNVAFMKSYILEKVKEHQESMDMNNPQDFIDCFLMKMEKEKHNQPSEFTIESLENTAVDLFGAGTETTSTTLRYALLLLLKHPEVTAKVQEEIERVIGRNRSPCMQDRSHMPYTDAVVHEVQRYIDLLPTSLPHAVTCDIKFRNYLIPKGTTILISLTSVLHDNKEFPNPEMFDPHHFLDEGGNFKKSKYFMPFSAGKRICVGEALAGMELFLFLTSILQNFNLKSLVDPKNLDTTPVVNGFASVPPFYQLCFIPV
Sequence of Cytochrome P450 3A4 (Homo sapiens) (P08684 whole entry, looked up): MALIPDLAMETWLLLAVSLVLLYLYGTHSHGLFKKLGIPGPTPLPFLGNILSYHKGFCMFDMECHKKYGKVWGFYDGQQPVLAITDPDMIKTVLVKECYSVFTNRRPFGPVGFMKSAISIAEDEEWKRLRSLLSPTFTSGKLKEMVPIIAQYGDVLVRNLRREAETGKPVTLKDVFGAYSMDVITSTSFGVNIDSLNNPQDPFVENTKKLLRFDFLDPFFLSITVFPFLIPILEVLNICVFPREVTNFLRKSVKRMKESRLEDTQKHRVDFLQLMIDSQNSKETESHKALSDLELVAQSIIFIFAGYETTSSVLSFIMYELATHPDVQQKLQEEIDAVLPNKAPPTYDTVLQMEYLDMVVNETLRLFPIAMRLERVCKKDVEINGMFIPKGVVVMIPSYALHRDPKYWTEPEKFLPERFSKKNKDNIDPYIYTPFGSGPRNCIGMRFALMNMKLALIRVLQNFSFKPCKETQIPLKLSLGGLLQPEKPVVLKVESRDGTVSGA
Sequence of Nuclear receptor subfamily 1 group I member 2 (Homo sapiens) (O75469 whole entry, looked up): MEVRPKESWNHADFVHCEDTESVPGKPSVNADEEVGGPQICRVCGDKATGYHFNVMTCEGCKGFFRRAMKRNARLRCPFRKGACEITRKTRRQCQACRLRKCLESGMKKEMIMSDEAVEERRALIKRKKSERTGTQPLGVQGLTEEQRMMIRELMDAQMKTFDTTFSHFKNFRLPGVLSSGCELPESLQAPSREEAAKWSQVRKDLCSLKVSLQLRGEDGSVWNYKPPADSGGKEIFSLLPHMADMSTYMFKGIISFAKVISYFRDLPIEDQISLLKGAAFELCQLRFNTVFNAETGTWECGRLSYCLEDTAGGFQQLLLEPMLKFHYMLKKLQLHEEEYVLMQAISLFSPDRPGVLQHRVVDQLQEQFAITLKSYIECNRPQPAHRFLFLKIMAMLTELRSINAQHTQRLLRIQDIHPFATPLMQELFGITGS
Sequence of Cytochrome P450 1A2 (Homo sapiens) (P05177 whole entry, looked up): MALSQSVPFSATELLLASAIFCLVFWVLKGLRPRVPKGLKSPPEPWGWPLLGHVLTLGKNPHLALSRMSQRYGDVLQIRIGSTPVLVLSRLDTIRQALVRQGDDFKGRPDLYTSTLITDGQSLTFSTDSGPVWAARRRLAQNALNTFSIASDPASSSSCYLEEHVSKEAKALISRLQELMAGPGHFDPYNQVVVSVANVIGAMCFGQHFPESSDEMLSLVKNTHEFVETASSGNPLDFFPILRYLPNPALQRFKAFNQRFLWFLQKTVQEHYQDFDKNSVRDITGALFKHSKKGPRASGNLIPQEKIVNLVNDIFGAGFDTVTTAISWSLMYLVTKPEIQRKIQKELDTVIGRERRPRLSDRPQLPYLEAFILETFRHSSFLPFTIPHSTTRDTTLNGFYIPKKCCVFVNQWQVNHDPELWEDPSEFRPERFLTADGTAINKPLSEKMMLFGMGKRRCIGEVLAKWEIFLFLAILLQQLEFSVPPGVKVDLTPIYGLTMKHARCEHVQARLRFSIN
Sequence of Thyrotropin-releasing hormone receptor (Homo sapiens) (P34981 whole entry, looked up): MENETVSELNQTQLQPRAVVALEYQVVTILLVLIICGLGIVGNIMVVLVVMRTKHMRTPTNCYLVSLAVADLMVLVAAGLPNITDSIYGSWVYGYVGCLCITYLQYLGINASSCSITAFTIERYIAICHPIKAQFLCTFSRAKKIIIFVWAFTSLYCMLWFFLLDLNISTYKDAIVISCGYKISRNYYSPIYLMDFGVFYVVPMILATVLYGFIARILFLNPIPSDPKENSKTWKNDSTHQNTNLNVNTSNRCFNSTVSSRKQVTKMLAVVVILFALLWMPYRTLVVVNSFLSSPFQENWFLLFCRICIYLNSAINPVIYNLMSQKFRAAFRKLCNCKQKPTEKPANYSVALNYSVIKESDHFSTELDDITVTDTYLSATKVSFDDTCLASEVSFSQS
Sequence of Cytochrome P450 2D6 (Homo sapiens) (P10635 whole entry, looked up): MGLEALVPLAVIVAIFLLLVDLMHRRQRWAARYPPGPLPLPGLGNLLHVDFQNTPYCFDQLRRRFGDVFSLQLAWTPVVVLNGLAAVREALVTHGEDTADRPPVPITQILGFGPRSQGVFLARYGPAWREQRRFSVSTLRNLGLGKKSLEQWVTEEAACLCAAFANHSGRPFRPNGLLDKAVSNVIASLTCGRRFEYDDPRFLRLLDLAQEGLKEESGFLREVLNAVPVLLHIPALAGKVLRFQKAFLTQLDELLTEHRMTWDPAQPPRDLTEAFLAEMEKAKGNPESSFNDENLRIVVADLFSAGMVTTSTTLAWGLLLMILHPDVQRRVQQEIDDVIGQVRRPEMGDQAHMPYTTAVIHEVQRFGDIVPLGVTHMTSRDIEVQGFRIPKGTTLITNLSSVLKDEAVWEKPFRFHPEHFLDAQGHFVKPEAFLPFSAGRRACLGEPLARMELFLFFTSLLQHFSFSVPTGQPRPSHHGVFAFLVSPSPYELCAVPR
Sequence of Voltage-gated inwardly rectifying potassium channel KCNH2 (Homo sapiens) (Q12809 whole entry, looked up): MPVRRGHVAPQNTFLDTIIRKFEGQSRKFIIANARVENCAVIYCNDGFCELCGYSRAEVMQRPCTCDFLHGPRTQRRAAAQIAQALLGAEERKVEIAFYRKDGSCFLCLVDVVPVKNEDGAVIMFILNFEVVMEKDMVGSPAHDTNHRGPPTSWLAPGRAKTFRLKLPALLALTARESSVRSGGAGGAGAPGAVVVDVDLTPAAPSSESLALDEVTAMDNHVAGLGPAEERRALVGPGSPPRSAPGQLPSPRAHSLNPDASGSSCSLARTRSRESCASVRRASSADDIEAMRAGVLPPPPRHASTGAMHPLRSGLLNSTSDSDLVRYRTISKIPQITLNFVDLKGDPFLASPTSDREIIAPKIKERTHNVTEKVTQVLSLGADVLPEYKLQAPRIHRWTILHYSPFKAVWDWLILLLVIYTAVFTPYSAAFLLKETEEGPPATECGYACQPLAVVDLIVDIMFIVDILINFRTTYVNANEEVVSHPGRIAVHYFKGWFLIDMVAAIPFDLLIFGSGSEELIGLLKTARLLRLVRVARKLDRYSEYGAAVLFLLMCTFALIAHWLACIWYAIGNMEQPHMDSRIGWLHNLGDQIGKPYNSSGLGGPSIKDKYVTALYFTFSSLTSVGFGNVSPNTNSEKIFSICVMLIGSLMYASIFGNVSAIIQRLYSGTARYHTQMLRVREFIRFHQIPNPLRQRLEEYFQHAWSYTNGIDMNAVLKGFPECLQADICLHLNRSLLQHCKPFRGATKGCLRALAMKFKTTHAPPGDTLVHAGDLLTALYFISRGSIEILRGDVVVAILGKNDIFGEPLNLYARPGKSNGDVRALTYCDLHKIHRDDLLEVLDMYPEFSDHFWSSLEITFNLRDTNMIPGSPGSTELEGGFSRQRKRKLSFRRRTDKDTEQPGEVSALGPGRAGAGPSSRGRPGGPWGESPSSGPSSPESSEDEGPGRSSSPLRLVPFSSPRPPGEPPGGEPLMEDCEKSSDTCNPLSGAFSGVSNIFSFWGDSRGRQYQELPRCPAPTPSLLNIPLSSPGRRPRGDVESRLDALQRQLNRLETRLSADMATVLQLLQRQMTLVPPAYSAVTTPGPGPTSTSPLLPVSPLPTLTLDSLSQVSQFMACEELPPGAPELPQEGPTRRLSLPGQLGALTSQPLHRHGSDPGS
Sequence of Nuclear receptor subfamily 1 group I member 2 (Rattus norvegicus) (Q9R1A7 whole entry, looked up): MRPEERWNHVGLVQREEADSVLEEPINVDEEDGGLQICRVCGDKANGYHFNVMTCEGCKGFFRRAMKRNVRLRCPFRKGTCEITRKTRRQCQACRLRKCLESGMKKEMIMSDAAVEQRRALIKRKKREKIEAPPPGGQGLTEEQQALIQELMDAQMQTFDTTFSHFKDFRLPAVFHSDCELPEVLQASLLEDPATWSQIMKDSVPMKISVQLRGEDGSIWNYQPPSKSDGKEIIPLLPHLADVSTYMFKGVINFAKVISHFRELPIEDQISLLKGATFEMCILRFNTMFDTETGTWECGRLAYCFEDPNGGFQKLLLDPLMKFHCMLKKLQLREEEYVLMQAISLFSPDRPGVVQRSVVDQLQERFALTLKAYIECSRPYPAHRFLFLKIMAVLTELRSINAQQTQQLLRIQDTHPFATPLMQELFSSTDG

CCOC(=O)CC(=O)C(=O)OCC
active: Potency [8] 35.6 µM | Potency [9] 39.9 µM | Potency [10] 31.7 µM | Potency [11] 49 µM | Potency [12] 71 µM
inactive: Potency [1] | Potency [2] | Potency [3] | Potency [4] | outcome [5] | Potency [6] | Potency [7]

O=C(C(=O)c1ccccc1)c1ccccc1
inactive: Potency [1] | Potency [2] | Potency [3] | Potency [4] | outcome [5] | Potency [6] | Potency [13] | Potency [9] | Potency [11] | Potency [12]
active: Potency [8] 8.9 µM | Potency [10] 11.2 µM

Cn1c(=O)c2c(ncn2CC(=O)O)n(C)c1=O
inactive: Potency [1] | Potency [2] | Potency [3] | Potency [4] | outcome [5] | Potency [13] | Potency [7] | Potency [9] | Potency [10] | Potency [11] | Potency [12]

C=CC(=O)NCOCC(C)C
inactive: Potency [1] | Potency [2] | Potency [3] | Potency [4] | outcome [5] | Potency [6] | Potency [13] | Potency [8] | Potency [9] | Potency [11] | Potency [12]

Cc1cc(O)c(C(C)C)cc1Cl
inactive: Potency [1] | Potency [2] | Potency [3] | Potency [4] | outcome [5] | Potency [13] | max activation [14] -0.692% | Potency [15] | Potency [16] | Potency [11] | Potency [12]
active: Potency [8] 35.6 µM and 24.5 µM | Potency [9] 14.2 µM and 15.5 µM | Potency [10] 20 µM and 15.5 µM
63.3 µM (active) and inactive: Potency [7]

COc1ccc(C(=O)c2cccc(O)c2)c(OC)c1
active: Potency [13] 61 µM | Potency [8] 3.55 µM | Potency [12] 31.7 µM
inactive: Potency [1] | Potency [2] | Potency [3] | Potency [4] | outcome [5] | Potency [9] | Potency [11]

O=S(=O)(c1ccccc1)c1ccc(Cl)cc1
inactive: Potency [1] | Potency [2] | Potency [3] | Potency [4] | outcome [5] | Potency [6] | Potency [9] | Potency [11] | Potency [12]
active: Potency [13] 30.6 µM | Potency [8] 3.99 µM | Potency [10] 44.8 µM

NCC1CCCC(CN)C1 (centres undefined)
inactive: Potency [1] | Potency [2] | Potency [3] | Potency [4] | outcome [5] | Potency [13] | Potency [8] | Potency [9] | Potency [10] | Potency [11] | Potency [12]

O=C(O)c1ccccc1NCCc1ccccc1
active: Potency [13] 23.7 µM | Potency [9] 13.8 µM
inactive: Potency [1] | Potency [2] | Potency [3] | Potency [4] | outcome [5] | Potency [8] | Potency [11] | Potency [12]
